# Among all 290,000 compounds or so, about 27,000 (9.3%) were called active. The full list was thinned out, with actives kept by preference. Unmarked numbers belong to inactive results. Cut-off read from the data, not from the text of the source: active = inhibition mostly above about 28% (no sharp cut-off); inactive = mostly below about 43%.
# Assay: A qHTS for Small Molecule Inhibitors of Shiga Toxin; note: 0% is about no effect
# Conditions: Vero cells, Shiga toxin protein synthesis inhibition reporter; at 38.7 µM, stronger effect = higher value
row,Compound,inhibition
1,Cc1cc(N/N=C/c2ccccc2F)c2ccccc2n1,26.9%
2,Cc1ccc(N2CCN(C(=O)c3cccs3)CC2)c(C)c1,8.46%
3,C=CCOc1ccc(/C=C2/C(=O)ON=C2C)cc1OCC,17.5%
4,CC(C)c1ccc(NC(=S)NNc2ccc(Cl)c(C(=O)O)c2)cc1,52%
5,C#CCOc1ccc(/C=C2/C(=O)ON=C2C)cc1OCC,13.8%
6,N#CCSc1nc(-c2ccccc2)nc2ccc(F)cc12,4.25%
7,Cc1[nH]c2ccc(C(=O)N3CCN(C)CC3)cc2c1C,45.9% (active)
8,COc1ccc(CCN(C)C(=O)C23CC4CC(CC(Cl)(C4)C2)C3)cc1OC,-8.99%
9,CCOC(=O)c1cnc(Nc2nc3ccccc3o2)nc1CSC(=S)N1CCCCC1,36.8%
10,O=C(CSc1ncnc2c1oc1ccccc12)NC1CCCC1,-5.84%
11,O=C(CN(C(=O)CNC(=O)c1cccs1)c1cccc(F)c1)NC1CCCCC1,-5.58%
12,COc1cc(C2C(C(=O)c3ccco3)=C(O)C(=O)N2c2cc(C)on2)ccc1OCc1ccccc1 (stereo not given),-4.72%
13,CCOC(=O)CC1COCCN1C(=O)c1cc(COc2ccc(F)c(F)c2)on1 (stereo not given),72.8% (active)
14,CCCCNC(=O)C1(O)c2ccccc2NC(=O)N1c1ccc(Cl)cc1 (stereo not given),20.3%
15,CN(C)/C(=N\OC(=O)c1ccccc1)c1nonc1N,-8.6%
16,Cc1ccc(-c2cn(S(=O)(=O)c3cccc([N+](=O)[O-])c3)nc2N)cc1,13.5%
17,O=C(Nc1cccc(-n2cnnn2)c1)c1cccnc1,-4.33%
18,CO/N=C(\N)c1ccc([N+](=O)[O-])cc1,-2.22%
19,CCOc1ccc(NC(=O)CC2NCCNC2=O)cc1 (stereo not given),13.1%
20,Nc1ccc(-c2nnc(-c3ccccc3)o2)cc1,71.6% (active)
21,COc1ccc(-c2c(-c3ccc(OC)cc3O)nc(C)nc2C(F)(F)F)cc1,2.92%
22,O=C1NC(=O)C(c2ccc(Cl)cc2)N1 (stereo not given),-0.685%
23,CCN(CC)CCN(C(=O)c1ccc(S(=O)(=O)N2CCOCC2)cc1)c1nc2cc3c(cc2s1)OCCO3,44.5% (active)
24,COCCNC(=O)c1ccc2c(c1)ncn2-c1ccc(C)c(Cl)c1,19.9%
25,COCCc1nn2c(=O)cc(COC(=O)c3cc(OC)c(OC)c(OC)c3)nc2s1,-8.18%
